Consider seven compounds from ChEMBL document CHEMBL1961873, “Compounds: GSK PKIS; Assays: Nanosyn kinase panel” (2012).

Test [1] addresses T1, Ephrin type-B receptor 2 (Homo sapiens) (UniProt P29323).
T1 sequence (whole entry): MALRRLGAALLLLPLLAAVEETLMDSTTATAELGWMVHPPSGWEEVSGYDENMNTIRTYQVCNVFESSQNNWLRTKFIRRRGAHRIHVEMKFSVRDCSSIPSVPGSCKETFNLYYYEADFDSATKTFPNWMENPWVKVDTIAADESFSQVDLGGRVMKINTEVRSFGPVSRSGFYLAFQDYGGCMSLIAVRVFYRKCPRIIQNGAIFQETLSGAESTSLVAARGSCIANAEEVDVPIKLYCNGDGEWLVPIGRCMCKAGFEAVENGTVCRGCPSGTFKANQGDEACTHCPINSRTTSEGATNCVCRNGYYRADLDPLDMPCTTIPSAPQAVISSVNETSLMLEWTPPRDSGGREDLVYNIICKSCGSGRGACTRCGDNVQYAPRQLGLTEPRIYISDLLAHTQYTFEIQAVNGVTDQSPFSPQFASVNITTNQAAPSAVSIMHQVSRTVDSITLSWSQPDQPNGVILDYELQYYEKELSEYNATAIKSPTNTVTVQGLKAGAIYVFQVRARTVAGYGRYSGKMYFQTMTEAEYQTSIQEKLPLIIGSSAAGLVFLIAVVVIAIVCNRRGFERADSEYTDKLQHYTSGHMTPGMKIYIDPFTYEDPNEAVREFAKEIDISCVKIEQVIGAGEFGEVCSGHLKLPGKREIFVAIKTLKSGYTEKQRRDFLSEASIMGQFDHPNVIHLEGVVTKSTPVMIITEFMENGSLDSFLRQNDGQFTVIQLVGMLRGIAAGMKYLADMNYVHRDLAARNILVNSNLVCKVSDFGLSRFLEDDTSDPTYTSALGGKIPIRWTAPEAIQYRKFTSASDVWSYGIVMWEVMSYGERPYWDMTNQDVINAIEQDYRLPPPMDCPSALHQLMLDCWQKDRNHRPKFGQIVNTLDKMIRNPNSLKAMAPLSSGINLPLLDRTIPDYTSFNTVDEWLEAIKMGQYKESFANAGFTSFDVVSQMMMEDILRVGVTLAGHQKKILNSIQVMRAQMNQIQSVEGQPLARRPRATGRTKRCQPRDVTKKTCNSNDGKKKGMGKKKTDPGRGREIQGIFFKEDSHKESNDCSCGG
As to conditions: at 1 µM.

Test [2] concerns the target T2, Ephrin type-B receptor 3 (Homo sapiens) (UniProt P54753).
T2 sequence (whole entry): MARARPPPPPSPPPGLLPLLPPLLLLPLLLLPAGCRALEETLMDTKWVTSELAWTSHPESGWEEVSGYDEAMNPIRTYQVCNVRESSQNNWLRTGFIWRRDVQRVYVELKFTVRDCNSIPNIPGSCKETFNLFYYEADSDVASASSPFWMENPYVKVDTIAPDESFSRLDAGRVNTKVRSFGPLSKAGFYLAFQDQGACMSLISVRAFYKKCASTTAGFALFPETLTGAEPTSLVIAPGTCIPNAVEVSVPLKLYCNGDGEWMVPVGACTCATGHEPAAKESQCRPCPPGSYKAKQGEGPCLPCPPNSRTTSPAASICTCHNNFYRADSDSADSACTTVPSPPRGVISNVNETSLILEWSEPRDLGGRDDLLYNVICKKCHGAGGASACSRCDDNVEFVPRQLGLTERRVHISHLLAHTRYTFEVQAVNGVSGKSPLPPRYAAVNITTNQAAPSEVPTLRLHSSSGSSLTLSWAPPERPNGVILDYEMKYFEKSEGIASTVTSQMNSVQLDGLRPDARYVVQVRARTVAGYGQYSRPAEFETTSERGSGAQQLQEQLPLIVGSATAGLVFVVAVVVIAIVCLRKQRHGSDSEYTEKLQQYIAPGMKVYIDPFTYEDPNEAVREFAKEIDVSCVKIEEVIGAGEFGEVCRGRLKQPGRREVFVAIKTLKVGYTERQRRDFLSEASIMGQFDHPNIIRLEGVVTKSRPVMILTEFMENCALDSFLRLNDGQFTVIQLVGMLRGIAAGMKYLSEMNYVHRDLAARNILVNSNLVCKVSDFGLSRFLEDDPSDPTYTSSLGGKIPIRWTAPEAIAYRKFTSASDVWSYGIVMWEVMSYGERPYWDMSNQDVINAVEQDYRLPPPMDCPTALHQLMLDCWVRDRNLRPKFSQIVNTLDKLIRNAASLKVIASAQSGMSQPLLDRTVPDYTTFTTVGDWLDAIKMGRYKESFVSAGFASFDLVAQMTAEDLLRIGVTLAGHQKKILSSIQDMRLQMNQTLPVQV
Conditions: at 0.1 µM.

Test [3] has as its target T2, Ephrin type-B receptor 3 (Homo sapiens). As to conditions: at 1 µM.
For test [4], the target named is T3, Ephrin type-B receptor 4 (Homo sapiens) (UniProt P54760).
T3 sequence (whole entry): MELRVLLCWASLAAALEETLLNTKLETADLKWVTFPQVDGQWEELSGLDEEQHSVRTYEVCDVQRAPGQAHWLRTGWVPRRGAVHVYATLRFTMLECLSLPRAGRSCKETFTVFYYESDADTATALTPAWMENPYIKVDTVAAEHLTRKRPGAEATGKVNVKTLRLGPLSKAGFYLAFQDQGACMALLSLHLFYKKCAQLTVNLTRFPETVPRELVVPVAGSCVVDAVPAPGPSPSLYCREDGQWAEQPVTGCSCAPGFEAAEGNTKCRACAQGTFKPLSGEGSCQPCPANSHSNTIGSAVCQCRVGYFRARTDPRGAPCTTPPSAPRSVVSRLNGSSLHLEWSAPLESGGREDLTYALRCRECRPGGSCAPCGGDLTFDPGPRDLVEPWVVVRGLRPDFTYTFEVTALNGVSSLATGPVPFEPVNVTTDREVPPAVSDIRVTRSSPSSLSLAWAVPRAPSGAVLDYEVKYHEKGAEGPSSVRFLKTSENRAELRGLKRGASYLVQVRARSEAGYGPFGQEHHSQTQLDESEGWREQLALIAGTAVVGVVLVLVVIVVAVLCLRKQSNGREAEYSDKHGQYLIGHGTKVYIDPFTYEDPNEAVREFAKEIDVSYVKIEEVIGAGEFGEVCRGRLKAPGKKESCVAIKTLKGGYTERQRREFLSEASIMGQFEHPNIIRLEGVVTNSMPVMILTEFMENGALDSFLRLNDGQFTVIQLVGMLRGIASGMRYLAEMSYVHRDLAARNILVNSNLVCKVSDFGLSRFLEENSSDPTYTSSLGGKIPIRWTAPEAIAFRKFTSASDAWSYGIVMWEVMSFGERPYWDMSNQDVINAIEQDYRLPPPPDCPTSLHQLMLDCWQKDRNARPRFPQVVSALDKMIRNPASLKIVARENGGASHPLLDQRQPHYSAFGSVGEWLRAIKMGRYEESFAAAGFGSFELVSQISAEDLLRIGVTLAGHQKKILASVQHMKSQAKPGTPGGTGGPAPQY
As to conditions: at 0.1 µM.

In test [5] the target is T3, Ephrin type-B receptor 4 (Homo sapiens). As to conditions: at 1 µM.
The target in test [6] is Receptor tyrosine-protein kinase erbB-2 (Homo sapiens) (UniProt P04626). As to conditions: at 0.1 µM.
The target is the same in test [7]. Conditions: at 1 µM.
For test [8], the target named is Receptor tyrosine-protein kinase erbB-4 (Homo sapiens) (UniProt Q15303). Conditions: at 0.1 µM.
Chain of Receptor tyrosine-protein kinase erbB-4 (Homo sapiens) (Q15303 whole entry): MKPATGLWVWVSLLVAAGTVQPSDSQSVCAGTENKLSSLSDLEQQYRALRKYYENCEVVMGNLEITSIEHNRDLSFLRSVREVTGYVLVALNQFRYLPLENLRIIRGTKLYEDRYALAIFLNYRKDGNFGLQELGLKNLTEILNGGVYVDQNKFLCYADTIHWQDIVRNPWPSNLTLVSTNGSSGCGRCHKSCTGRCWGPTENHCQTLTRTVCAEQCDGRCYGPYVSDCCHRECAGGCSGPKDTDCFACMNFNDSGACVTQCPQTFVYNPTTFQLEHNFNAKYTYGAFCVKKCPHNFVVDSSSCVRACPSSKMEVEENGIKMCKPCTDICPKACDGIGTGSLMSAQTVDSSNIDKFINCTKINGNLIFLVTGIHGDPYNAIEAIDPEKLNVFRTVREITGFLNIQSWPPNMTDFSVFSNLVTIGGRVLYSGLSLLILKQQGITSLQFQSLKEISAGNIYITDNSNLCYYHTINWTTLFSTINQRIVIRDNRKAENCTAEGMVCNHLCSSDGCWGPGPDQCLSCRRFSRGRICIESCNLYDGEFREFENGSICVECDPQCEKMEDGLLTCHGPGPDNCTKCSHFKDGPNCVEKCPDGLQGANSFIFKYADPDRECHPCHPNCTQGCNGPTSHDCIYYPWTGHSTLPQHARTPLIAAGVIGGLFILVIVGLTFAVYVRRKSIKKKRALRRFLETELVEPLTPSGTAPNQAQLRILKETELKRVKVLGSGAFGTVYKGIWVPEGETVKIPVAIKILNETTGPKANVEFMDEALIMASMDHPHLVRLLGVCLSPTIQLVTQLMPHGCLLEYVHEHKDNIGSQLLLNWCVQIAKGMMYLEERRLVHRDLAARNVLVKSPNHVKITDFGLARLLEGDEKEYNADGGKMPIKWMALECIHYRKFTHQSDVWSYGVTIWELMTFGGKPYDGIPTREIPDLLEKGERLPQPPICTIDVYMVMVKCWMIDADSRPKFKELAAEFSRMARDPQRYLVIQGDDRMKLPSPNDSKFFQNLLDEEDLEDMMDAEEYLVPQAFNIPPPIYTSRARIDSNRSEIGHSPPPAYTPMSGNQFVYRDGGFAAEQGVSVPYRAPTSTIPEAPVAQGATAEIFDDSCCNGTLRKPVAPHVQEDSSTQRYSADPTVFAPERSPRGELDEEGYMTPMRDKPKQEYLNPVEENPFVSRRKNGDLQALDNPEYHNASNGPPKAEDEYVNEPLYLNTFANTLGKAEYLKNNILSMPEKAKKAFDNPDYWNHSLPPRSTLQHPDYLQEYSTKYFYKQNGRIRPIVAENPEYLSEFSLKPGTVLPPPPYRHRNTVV
The target is the same in test [9]. Conditions: at 1 µM.
Test [10] addresses Tyrosine-protein kinase Fer (Homo sapiens) (UniProt P16591). Conditions: at 0.1 µM.
For test [11] the target is unchanged. As to conditions: at 1 µM.
Test [12] has as its target Tyrosine-protein kinase Fes/Fps (Homo sapiens) (UniProt P07332). Conditions: at 0.1 µM.
Test [13] shares this target. As to conditions: at 1 µM.
In test [14] the target is Fibroblast growth factor receptor 1 (Homo sapiens) (UniProt P11362). As to conditions: at 0.1 µM.
The target is the same in test [15]. Conditions: at 1 µM.
Test [16] concerns the target Fibroblast growth factor receptor 2 (Homo sapiens) (UniProt P21802). As to conditions: at 0.1 µM.
The target is the same in test [17]. Conditions: at 1 µM.
Test [18] addresses Fibroblast growth factor receptor 3 (Homo sapiens) (UniProt P22607). As to conditions: at 0.1 µM.
The target is the same in test [19]. Conditions: at 1 µM.
Test [20] deals with Fibroblast growth factor receptor 4 (Homo sapiens) (UniProt P22455). As to conditions: at 0.1 µM.
Chain of Fibroblast growth factor receptor 4 (Homo sapiens) (P22455 22-802 limits assumed): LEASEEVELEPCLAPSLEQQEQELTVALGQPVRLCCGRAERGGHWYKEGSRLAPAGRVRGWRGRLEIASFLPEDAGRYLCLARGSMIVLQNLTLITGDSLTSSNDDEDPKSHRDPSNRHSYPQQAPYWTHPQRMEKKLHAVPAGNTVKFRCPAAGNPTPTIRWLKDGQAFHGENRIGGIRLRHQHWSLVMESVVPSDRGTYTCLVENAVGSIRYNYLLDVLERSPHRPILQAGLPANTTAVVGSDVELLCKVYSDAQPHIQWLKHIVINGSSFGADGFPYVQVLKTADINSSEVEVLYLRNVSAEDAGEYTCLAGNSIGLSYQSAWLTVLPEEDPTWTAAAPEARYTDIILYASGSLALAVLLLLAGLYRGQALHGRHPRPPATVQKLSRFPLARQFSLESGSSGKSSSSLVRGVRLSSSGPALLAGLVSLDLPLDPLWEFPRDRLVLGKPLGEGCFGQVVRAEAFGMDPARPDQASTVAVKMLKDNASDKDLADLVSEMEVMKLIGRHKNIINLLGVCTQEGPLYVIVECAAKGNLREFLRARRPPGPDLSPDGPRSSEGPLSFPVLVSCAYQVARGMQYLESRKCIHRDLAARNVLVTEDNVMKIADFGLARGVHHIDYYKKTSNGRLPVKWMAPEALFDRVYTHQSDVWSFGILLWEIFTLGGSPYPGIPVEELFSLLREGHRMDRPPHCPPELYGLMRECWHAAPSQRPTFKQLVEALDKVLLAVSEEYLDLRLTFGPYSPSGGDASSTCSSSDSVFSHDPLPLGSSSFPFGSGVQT

Chain of Tyrosine-protein kinase Fer (Homo sapiens) (P16591 whole entry, looked up): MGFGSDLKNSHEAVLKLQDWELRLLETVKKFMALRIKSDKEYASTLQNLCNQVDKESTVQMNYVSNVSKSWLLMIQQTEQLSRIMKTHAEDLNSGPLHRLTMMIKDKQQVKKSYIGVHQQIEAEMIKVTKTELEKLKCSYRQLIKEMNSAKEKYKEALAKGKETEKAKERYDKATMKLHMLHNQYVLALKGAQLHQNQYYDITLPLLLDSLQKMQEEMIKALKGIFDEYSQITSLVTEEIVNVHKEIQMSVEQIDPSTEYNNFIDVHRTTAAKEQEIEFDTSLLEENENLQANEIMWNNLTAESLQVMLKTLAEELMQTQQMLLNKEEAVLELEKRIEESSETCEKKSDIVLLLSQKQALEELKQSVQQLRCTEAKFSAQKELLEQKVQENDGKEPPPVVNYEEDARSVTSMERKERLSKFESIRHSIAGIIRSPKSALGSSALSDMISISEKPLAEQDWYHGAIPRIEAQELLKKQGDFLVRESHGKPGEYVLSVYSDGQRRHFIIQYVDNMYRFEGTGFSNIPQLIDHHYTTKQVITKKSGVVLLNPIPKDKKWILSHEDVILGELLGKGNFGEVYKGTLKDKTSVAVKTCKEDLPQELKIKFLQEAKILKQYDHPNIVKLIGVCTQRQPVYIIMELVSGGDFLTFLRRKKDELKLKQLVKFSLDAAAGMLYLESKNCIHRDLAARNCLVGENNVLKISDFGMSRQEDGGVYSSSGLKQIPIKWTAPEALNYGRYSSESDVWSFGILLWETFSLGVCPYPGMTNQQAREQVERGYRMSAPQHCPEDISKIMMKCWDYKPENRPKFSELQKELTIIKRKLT
Chain of Fibroblast growth factor receptor 3 (Homo sapiens) (P22607 23-806 limits assumed): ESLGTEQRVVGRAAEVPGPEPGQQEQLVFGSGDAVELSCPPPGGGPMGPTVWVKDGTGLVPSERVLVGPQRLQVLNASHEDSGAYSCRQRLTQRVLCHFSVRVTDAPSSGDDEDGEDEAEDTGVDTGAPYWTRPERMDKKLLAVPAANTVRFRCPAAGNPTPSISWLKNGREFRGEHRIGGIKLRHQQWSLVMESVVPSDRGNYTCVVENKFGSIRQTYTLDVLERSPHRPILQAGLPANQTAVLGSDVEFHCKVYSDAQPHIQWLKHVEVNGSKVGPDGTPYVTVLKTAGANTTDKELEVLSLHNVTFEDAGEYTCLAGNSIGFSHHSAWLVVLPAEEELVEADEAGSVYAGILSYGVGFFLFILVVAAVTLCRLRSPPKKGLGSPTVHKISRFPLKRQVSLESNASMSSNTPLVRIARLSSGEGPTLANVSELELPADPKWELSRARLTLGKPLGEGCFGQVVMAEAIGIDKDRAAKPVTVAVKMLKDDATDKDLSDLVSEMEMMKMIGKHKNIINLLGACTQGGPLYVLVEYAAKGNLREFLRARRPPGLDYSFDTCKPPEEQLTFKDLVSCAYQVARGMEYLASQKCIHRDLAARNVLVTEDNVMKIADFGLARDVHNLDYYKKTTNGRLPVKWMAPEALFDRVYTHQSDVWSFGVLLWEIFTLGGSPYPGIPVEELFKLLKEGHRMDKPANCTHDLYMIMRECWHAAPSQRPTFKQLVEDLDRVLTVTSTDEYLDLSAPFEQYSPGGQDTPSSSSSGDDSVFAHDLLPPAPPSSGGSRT
Chain of Tyrosine-protein kinase Fes/Fps (Homo sapiens) (P07332 whole entry): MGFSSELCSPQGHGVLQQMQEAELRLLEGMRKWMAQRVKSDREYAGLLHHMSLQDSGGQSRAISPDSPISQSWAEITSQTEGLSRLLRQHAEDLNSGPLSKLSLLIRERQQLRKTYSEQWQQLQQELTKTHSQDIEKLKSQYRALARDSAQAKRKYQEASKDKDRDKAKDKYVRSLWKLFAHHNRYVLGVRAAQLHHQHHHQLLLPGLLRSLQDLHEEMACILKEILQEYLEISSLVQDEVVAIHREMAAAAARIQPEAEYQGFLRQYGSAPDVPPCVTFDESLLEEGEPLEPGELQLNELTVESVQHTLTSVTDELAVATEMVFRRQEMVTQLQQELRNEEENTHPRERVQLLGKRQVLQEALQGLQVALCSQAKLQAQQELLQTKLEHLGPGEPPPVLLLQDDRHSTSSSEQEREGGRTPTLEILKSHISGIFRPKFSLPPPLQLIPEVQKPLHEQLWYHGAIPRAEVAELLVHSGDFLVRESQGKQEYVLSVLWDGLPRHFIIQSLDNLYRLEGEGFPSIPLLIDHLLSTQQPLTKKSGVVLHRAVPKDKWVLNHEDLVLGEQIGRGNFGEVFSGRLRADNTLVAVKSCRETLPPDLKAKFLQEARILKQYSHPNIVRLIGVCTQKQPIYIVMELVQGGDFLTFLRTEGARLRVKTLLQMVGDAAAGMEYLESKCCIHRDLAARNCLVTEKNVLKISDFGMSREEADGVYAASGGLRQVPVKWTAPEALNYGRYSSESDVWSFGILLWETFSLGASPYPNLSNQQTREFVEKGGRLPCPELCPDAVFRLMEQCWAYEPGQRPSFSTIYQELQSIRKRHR

On to `CCC(=O)Nc1ccc(C)c(-c2ccc(C(=O)NCC3CC3)cc2)c1`, for which the inhibition – broadly, the drop in the measured response relative to a control, in per cent – in test [1] came out at 7.83%; in test [2] it was 2.63%; in [3], 4.65%; in test [4] it was 0.55%; in [5] it was 1.51%; in [6] it was 2.99%. For the same compound, the inhibition in [7] is 3.96%; in [8], 9.79%; in test [9], 13.9%; in [10], -0.76%; in [11], 1.35%; in [12] it was 3.63%. The inhibition in test [13] worked out at 2.61%; in test [14] it was 2.39%; in test [15], 4.4%; in [16], 3.64%; in test [17], 5.39%; in test [18] it was 2.42%. Moreover, the inhibition came out at 2.89% in test [19] and 2.19% in test [20].

Consider `Cc1ccc(NC(=O)c2ccoc2)cc1-c1ccc(C(=O)NCC2CC2)cc1`, for which the inhibition in test [1] turned out to be 5.88%; in test [2], 3.21%; in [3], 3.35%; in test [4], 0.88%; in test [5], 0.82%; in test [6], 5.47%. Also, the inhibition in test [7] is 5.7%; in test [8] it was 8.06%; in [9] it was 10.6%; in test [10], 0.47%; in test [11], -0.39%; in test [12] it was 2.83%. Further, the inhibition in test [13] is 1.55%; in test [14], 11.2%; in test [15], 3.99%; in test [16], 0.64%; in test [17], 3.44%; in test [18] it was 2.69%. The inhibition in test [19] is 5.14%; in test [20], 1.47%.

Consider `N#Cc1ccc(Oc2nccc(-c3c(-c4ccc(F)cc4)ncn3C3CCNCC3)n2)cc1`, for which the inhibition was 10.3% in test [1]; 5.17% in test [2]; 5.31% in test [3]; -0.34% in test [4]; 2.48% in [5]; 4.34% in [6]. The inhibition in test [7] worked out at 2.33%; in test [8] it was 9.54%; in [9], 11.9%; in test [10] it was 3.43%; in test [11], 4.07%; in test [12], 4.54%. Further, the inhibition in test [13] is 4.03%; in test [14], -0.69%; in [15] it was 5.45%; in test [16] it was 3.13%; in test [17] it was 6.84%; in test [18], 3.14%. Moreover, the inhibition in [19] is 5.22%; in [20] it was 0.73%.

Regarding `CCc1ccc(Oc2nccc(-c3c(-c4ccc(F)cc4)ncn3C3CCNCC3)n2)cc1`, the inhibition in test [1] stood at 9.06%; in test [2], 4.55%; in test [3] it was 4.56%; in [4], 1.97%; in [5], 3.15%; in [6], 1.55%. Moreover, the inhibition in [7] is 7.71%; in test [8] it was 7.62%; in test [9] it was 11.6%; in [10], -1.66%; in test [11] it was 3.15%; in [12], 3.41%. Moreover, the inhibition in test [13] was 3.8%; in [14], 7.59%; in test [15], 4.77%; in test [16], 9.05%; in test [17] it was 5.8%; in [18], 7.97%. The inhibition in test [19] turned out to be 5%; in test [20] it was 7.02%.

Turning to `NC(=O)c1cc(-c2ccncc2)cc(-c2ccccc2)c1N`, the inhibition in test [1] amounted to 57.7%; in [2] it was 7.22%; in test [3], 21.1%; in test [4], 7.68%; in test [5] it was 36%; in test [6] it was 4.68%. For the same compound, the inhibition in test [7] was determined as 8.53%; in test [8], 21.7%; in [9] it was 33.8%; in test [10], 6.01%; in [11], 4.57%; in [12] it was 3.8%. The inhibition is 3.92% in [13]; 8.68% in test [14]; 6.54% in test [15]; 5.47% in [16]; 8.42% in test [17]; 7.6% in test [18]. The inhibition in [19] stood at 6.17%; in test [20], 0.6%.

For the compound `CNC(=O)c1cncc(/C=C/c2c(C)cccc2C)c1`, the inhibition in test [1] is 65.9%; in test [2] it was -1%; in [3], 2.29%; in test [4], 7.98%; in test [5], 45.7%; in test [6], -0.21%. Moreover, the inhibition in [7] is 1.84%; in test [8] it was -1.45%; in test [9], 2.45%; in test [10], 1.13%; in [11] it was 3.37%; in test [12], -0.51%. In addition, the inhibition in test [13] was -0.68%; in test [14], -3.96%; in test [15], -3.96%; in [16] it was -3.46%; in test [17] it was -2.09%; in test [18], -2.67%. Besides, the inhibition is -3.86% in test [19] and -4.63% in test [20].

As for `FC(F)(F)c1cccc(Nc2nccc(-c3cnn4nc(-c5ccccc5)ccc34)n2)c1`, the inhibition was 6.85% in test [1]; 5.37% in test [2]; 2.32% in [3]; -0.91% in test [4]; 0.74% in test [5]; 2.98% in [6]. Moreover, the inhibition in test [7] is 2.21%; in test [8], 7%; in [9], 8.48%; in [10] it was -2.66%; in [11] it was 4.03%; in test [12], 1.27%. Also, the inhibition in test [13] was 2.38%; in test [14], -1.25%; in test [15], -0.07%; in test [16], 1.56%; in test [17], 3.34%; in test [18], 1.31%. Besides, the results for the inhibition in [19] and in test [20] were 2.97% and -0.29%, respectively.
